From PubChem BioAssay (NCATS)
Inconclusive results are not listed. Entries that show only a call come without a potency. Values without a mark were called inactive. The source made the active and inactive calls. Unless noted, the call rests on the fitted dose curve; in most records, active means well fitted curve in the direction sought with a large enough effect; inconclusive means small, poorly fitted or top-dose-only effect, or another doubt; inactive means no such curve, though single readings can be large; an effect the other way counts as inactive or inconclusive.

Columns and labels:
[1] = qHTS for Inhibitors of Plasmodium falciparum (DD2) proliferation (AID 504314); further: potency means the concentration at half of the fitted maximal effect;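 on activity, negative = inhibition: parasite DNA measured by SYBR Green fluorescence after red cell lysis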
Summary of the method: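 Normalization used 0.29 uM artemisinin as full inhibition and DMSO as baseline. Parasitized erythrocytes were exposed to compounds for 72 h (37C, 5% CO2), then lysed with saponin/Triton buffer containing SYBR Green I.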

[2] = qHTS for Inhibitors of Plasmodium falciparum (GB4) proliferation (AID 504315); further: nearly all actives have a fitted effect of over 50% in size; further: potency means the concentration at half of the fitted maximal effect
Summary of the method: (§1)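 Parasite growth measured as SYBR Green DNA fluorescence (ex 485, em 535 nm) after overnight lysis following 72 h culture at 37 °C, 0.3% parasitemia, 2.5% hematocrit. Values normalized against DMSO and 0.29 uM artemisinin controls, with plate-stack correction.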

[3] = qHTS for Inhibitors of Plasmodium falciparum (7G8) proliferation (AID 504316); further: nearly all actives have a fitted effect of over 65% in size; further: potency means the concentration at half of the fitted maximal effect
Summary of the method: as §1

[4] = qHTS for Inhibitors of Plasmodium falciparum (CP250) proliferation (AID 504320)
Summary of the method: as §1

[5] = target: Atrial natriuretic peptide receptor 1 (Homo sapiens) (UniProt P16066); assay: Natriuretic polypeptide receptor (hNpr1) antagonism - Pilot CMLD screen (AID 1347052; calls by dose curve;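 further: HEK293 cells with hNpr1 stimulated by hNppA peptide at 0.1 nM; cGMP level read as GloSensor luciferase luminescence after agonist stimulation; series mostly up to about 9.2 µM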)
[6] = qHTS for Inhibitors of Plasmodium falciparum (HB3) proliferation (AID 504318); further: nearly all actives have a fitted effect of over 60% in size; further: potency means the concentration at half of the fitted maximal effect
Summary of the method: as §1

Atrial natriuretic peptide receptor 1 (Homo sapiens), sequence (P16066 whole entry, looked up): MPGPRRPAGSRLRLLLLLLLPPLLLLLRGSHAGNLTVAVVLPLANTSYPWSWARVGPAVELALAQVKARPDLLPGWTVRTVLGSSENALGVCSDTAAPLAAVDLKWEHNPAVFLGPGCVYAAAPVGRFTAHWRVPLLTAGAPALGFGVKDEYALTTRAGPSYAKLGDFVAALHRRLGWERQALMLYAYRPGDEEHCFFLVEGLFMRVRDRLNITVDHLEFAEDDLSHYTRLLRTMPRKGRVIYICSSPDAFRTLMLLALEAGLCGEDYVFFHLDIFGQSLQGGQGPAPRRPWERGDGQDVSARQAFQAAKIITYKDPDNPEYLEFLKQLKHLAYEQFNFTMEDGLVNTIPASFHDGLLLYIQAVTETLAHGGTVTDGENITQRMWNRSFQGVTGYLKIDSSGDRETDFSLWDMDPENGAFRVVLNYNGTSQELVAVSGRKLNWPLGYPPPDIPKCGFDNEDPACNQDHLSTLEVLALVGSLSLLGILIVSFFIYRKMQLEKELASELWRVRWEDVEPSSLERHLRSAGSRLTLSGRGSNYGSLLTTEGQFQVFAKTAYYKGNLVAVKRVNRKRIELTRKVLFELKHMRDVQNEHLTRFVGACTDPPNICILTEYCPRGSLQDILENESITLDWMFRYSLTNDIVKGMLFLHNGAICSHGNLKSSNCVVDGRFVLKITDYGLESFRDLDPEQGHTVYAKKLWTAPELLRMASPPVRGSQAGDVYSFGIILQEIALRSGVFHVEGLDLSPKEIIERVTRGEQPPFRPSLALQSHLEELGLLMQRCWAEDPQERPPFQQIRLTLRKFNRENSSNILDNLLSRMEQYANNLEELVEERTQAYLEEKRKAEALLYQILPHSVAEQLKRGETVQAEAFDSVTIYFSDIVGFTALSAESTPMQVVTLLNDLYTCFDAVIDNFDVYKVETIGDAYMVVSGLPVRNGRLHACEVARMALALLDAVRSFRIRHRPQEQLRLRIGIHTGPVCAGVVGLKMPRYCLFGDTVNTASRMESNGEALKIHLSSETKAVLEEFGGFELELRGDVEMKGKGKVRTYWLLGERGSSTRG

Structure (SMILES) | Potency [1] | Potency [2] | Potency [3] | Potency [4] | Potency [5] | activity, negative = inhibition [1] | Potency [6]
COc1ccc(COC(=O)NN=C2C[C@@H](O)[C@@H](O)[C@@H]3[C@H]4C(=O)N(c5ccc(F)cc5F)C(=O)[C@@H]4CC[C@H]23)cc1 | inactive | inactive | inactive | inactive | inactive | – | –
C[C@H]1Cc2c(-c3ccccc3)nc3c(c2CO1)CN(S(=O)(=O)c1ccc2c(c1)OCCN2C)CC3 | – | inactive | inactive | inactive | inactive | 0.591% [at 1.12 µM] | –
COC(=O)CCC(=O)OC1(C)C(=O)C=C2C=C(C3CC3)N(CCc3c[nH]c4ccccc34)C=C2C1=O (stereo unspecified) | inactive | inactive | inactive | inactive | inactive | – | –
CCOC(=O)CN1C(=O)[C@]2(O[C@H](C)CC3=CCCC32)c2c(Br)cccc21 (stereo partly specified) | inactive | inactive | inactive | inactive | inactive | – | –
C[C@@H]1C=CCC(=O)OC[C@H](C)C(=O)OC[C@H]2O[C@H]1C=C[C@H]2O | inactive | inactive | inactive | inactive | inactive | – | –
CC12C=C(C=CCCc3ccco3)C(C)(C1)C(CCc1ccco1)CC2=O (stereo unspecified) | inactive | inactive | inactive | inactive | inactive | – | –
COC(=O)CC=C1c2ccccc2[C@@H](NC(=O)OC)[C@@H]1C | inactive | inactive | inactive | inactive | inactive | – | –
CCCNC(=O)OC[C@H]1O[C@H](CCON=C2c3cc(OC)ccc3O[C@H](c3cccc(OC)c3)[C@H]2O)C=C[C@H]1Oc1ccc(OC)cc1 | inactive | inactive | 1690 nM (active) | inactive | inactive | – | –
CCOC(=O)CCN1C(=O)[C@@H]2[C@H]3[C@H](O)[C@H](O)CC(=NNC(=O)OCc4ccc(OC)cc4)[C@H]3CC[C@H]2C1=O | inactive | inactive | inactive | inactive | inactive | – | –
Cc1cc2c(nc1C)CCCCN2C[C@H](C)ON=C[C@@H](C)[C@H](OCc1ccccc1)C(C)C | inactive | inactive | inactive | inactive | inactive | – | –
CC(C)OCCCN1C=C2C(=O)C(C)(OC(=O)C3CCCC3)C(=O)C=C2C=C1c1ccsc1 (stereo unspecified) | – | inactive | inactive | inactive | inactive | -2.66% [at 1.12 µM] | –
COC(=O)[C@H](COC(C)(C)C)NC(=O)O[C@@H]1C(=O)c2cc(OC)ccc2O[C@H]1c1ccc(OC)c(Br)c1 | inactive | inactive | inactive | inactive | inactive | – | –
C=CCN1C=C2C(=O)C(C)(OC(=O)c3ccco3)C(=O)C(C=C)=C2C=C1C1CC1 (stereo unspecified) | – | inactive | inactive | inactive | inactive | 2.08% [at 1.12 µM] | –
CC1(C)O[C@@H](C(O)(c2cc(C(F)(F)F)cc(C(F)(F)F)c2)c2cc(C(F)(F)F)cc(C(F)(F)F)c2)[C@H](C(O)(c2cc(C(F)(F)F)cc(C(F)(F)F)c2)c2cc(C(F)(F)F)cc(C(F)(F)F)c2)O1 | inactive | inactive | inactive | inactive | inactive | – | –
C=CCOC(=O)C1(C(NC(=O)OC)c2ccccc2)C(=O)Cc2ccccc21 (stereo unspecified) | inactive | inactive | inactive | inactive | inactive | – | –
COc1ccc(-c2nc3c(c4c2C[C@H](c2ccccc2)OC4)CN(C(=O)c2ccco2)CC3)c(C)c1 | – | inactive | 1690 nM (active) | inactive | inactive | -2.96% [at 1.12 µM] | –
COC(=O)CCCC1=CC2=C(c3ccccc3)C(=O)C(C)(OC(=O)C3CCCC3)C(=O)C2=CN1Cc1ccc2c(c1)OCO2 (stereo unspecified) | – | inactive | inactive | inactive | inactive | -1.06% [at 1.12 µM] | –
CCOC(=O)[C@@]1([C@@H](NC(=O)OC)c2ccco2)CCCC1=O | inactive | inactive | inactive | inactive | inactive | – | –
CC(=O)OC[C@H]1O[C@H](C#CCCCc2ccccc2)C=C[C@H]1OC(C)=O | inactive | inactive | inactive | inactive | inactive | – | –
COC(=O)C1=C(C(=O)OC)[C@@H]2Nc3ccccc3[C@@]23C[C@@H](C(=O)OC)N(C(=O)NC(C)(C)C)C3=N1 | inactive | inactive | inactive | inactive | inactive | – | –
COC(=O)N1[C@H]2CC[C@@]3(C)CC(=O)C[C@]1(C)C3c1ccccc12 | inactive | inactive | inactive | inactive | inactive | – | –
CCN1C(=NCc2ccc(OC)cc2)N[C@@H](CCc2ccccc2)[C@H](C(=O)NCc2ccc(OC)cc2)[C@H]1C | inactive | inactive | inactive | inactive | inactive | – | –
C=CCN1C(=O)[C@]2(OCCC=C[C@@H]2C)c2cc(OC)ccc21 | inactive | inactive | inactive | inactive | inactive | – | –
O=C1[C@H]2[C@@H]3[C@@H](O)[C@H](O)CC(=NOCc4ccccc4)[C@H]3CC[C@H]2C(=O)N1Cc1ccc2c(c1)OCO2 | inactive | inactive | inactive | inactive | inactive | – | –
C=C(C(C)=O)C(O)c1cccc(OC)c1 (stereo unspecified) | inactive | inactive | inactive | inactive | inactive | – | –
CC[C@H]1OC(c2ccccc2)[C@H](C)[C@H]2O[C@@H]2[C@@H]1C(=O)OC (stereo partly specified) | inactive | inactive | inactive | inactive | inactive | – | –
COc1ccc(COC(=O)NN=C2C[C@@H](O)[C@@H](O)[C@@H]3[C@H]4C(=O)N(Cc5ccccc5)C(=O)[C@@H]4CC[C@@H]23)cc1 | inactive | inactive | inactive | inactive | inactive | – | –

Structure (SMILES) | Potency [1] | Potency [2] | Potency [3] | Potency [4] | Potency [5] | activity, negative = inhibition [1] | Potency [6]
COc1ccc(CN2C=C3C(=O)C(C)(OC(=O)C4CCCC4)C(=O)C=C3C=C2c2ccsc2)cc1 (stereo unspecified) | – | inactive | inactive | inactive | inactive | -5.43% [at 1.12 µM] | –
COc1ccc(COC(=O)NN=C2C[C@@H](O)[C@@H](O)[C@@H]3[C@H]4C(=O)N(C5CCCCC5)C(=O)[C@@H]4CC[C@@H]23)cc1 | inactive | inactive | inactive | inactive | inactive | – | –
COC(=O)[C@H]1C[C@@]2(CC=C(C)C)C(=O)[C@@](CC=C(C)C)(C(=O)C(C(=O)c3ccccc3)=C2OC)C1(C)C | inactive | inactive | inactive | inactive | inactive | – | –
CCN1C(=NCc2ccc3c(c2)OCO3)N[C@@H](c2ccccc2)[C@H](C(=O)OC)[C@H]1C | inactive | inactive | inactive | inactive | inactive | – | –
CCN1C(=NCC(C)C)N[C@@H](CCc2ccccc2)[C@H](C(=O)OC)[C@H]1C | inactive | inactive | inactive | inactive | inactive | – | –
C[C@]12O[C@@H]1[C@@H](O)C(Br)=C(CO)[C@@H]2O | inactive | inactive | inactive | inactive | inactive | – | –
CCOC(=O)OC[C@H]1O[C@H](C#Cc2ccc(C)cc2C)C=C[C@H]1OC(=O)OCC | inactive | inactive | inactive | inactive | inactive | – | –
COc1cc2c(c(OC)c1OC)C1(c3ccccc3)CCCCCC1[C@@H]2NC(=O)C(F)(F)F (stereo partly specified) | inactive | inactive | inactive | inactive | inactive | – | –
C=CCOC(=O)N[C@H](c1cccc(OC)c1)[C@H](C)C=CCC(=O)OC | inactive | inactive | inactive | inactive | inactive | – | –
COCCN1C(=O)NC(c2ccc(Br)cc2)C(C(=O)OC)=C1C (stereo unspecified) | inactive | inactive | inactive | inactive | inactive | – | –
C#CCN1C(=O)C2(CC(C)=C[C@@H](C)O2)c2c(Br)cccc21 (stereo partly specified) | inactive | inactive | inactive | inactive | inactive | – | –
CCN1C(=NCCCOC(C)C)N[C@H](c2ccccc2)[C@H](C(=O)OC)[C@H]1C | inactive | inactive | – | – | inactive | – | inactive
C=CCNC(=O)[C@H]1C=C(OC)C(=O)C[C@H]2c3ccccc3C[C@]12C | inactive | inactive | inactive | inactive | inactive | – | –
COC[C@@H](O)[C@H]1OCc2cc(OC)ccc2[C@H]1C=Cc1ccccc1 | inactive | inactive | – | inactive | inactive | – | inactive
CC(C)OC(=O)[C@@H]1CC[C@H](C)[C@@H](CCC[C@@H]2CC=C[C@H](CC#N)O2)O1 | inactive | inactive | – | inactive | inactive | – | inactive
CC1=C[C@@H](C)OC2(C1)C(=O)N(Cc1ccc(Br)cc1)c1cccc(Br)c12 (stereo partly specified) | inactive | inactive | inactive | inactive | inactive | – | –
CC#CCN1c2ccccc2[C@]23CCC(=O)N(Cc4cccc(C(F)(F)F)c4)C2=NC(C(=O)OC)=C(C(=O)OC)[C@H]13 | inactive | inactive | – | inactive | inactive | – | inactive
COc1cc(OC)c2c(c1)OC1Cc3cc(OC)c(OC)cc3C2O1 (stereo unspecified) | – | inactive | inactive | inactive | inactive | -3.4% [at 1.12 µM] | –
CC=C[C@@H]1Oc2ccc(OC)cc2N2C(=O)[C@H](C)[C@@H](OCOC)[C@H]12 | inactive | inactive | – | inactive | inactive | – | inactive
CC(C)=CCN1C(=O)[C@]2(O[C@H](COc3ccccc3)CC3=CCCC32)c2c(Br)cccc21 (stereo partly specified) | 3780 nM (active) | 1900 nM (active) | – | – | inactive | – | 1900 nM (active)
CCOC(=O)c1c(C(=O)OCC)c2c3ccccc3cc(C)n2c1C(=O)OC | inactive | inactive | – | – | inactive | – | inactive
COC(=O)CCC(=O)OC1(C)C(=O)C=C2C=C(C3CC3)N(Cc3ccc(OC)cc3)C=C2C1=O (stereo unspecified) | inactive | inactive | – | inactive | inactive | – | inactive
C=CCNC(=O)[C@H]1C=C(OC)C(=O)C[C@H](c2ccccc2)[C@H]1C | inactive | inactive | – | – | inactive | – | inactive
COC(=O)[C@@H]1CC[C@H](C)[C@@H](c2ccc(C)cc2)N1C(=O)c1ccc(C=NOC[C@@H](O)[C@H]2O[C@@H]3OC(C)(C)O[C@H]3[C@@H]2O)cc1 | inactive | inactive | 1200 nM (active) | inactive | inactive | – | –
COC(=O)N[C@H](CC(C)=O)c1ccc2c(c1)OCO2 | inactive | inactive | inactive | inactive | inactive | – | –
CC[C@H](C)[C@@H](NC(=O)O[C@@H]1C(=O)c2ccc(OC)cc2O[C@H]1c1ccc2c(c1)OCO2)C(=O)OC | inactive | inactive | inactive | inactive | inactive | – | –
